Test results taken from PubChem BioAssay (EPA / NIEHS).
Values joined by “and” are separate entries in the source; they are usually repeats but may differ in a detail not shown here. Equal entries are not always repeated. Inconclusive results are not listed. Active and inactive are the calls of the source. The calls were made as follows, unless noted: active = hit-call score of the fitted dose curve at least 0.9, where 1 is the maximum; inactive = score below 0.9.

Legend:
[1] = ATG_TAL_CIS: Attagene CIS-FACTORIAL HepG2 Assay for human TAL Basal Promoter (AID 2282966); conditions: HepG2 Attagene cis-factorial TAL promoter reporter; actives raise or lower the signal;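 also: background control endpoint measuring basal TAL promoter reporter mRNA not a specific factor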
In short: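 In this cell-based multiplex, HepG2 liver cells bearing cis-promoter reporter constructs are dosed for 24 hours. Total RNA is reverse-transcribed and amplified, labelled fragments are sized by capillary electrophoresis, and signal changes are fitted bidirectionally versus DMSO.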

[2] = ATG_TGFb_CIS: Attagene CIS-FACTORIAL HepG2 Assay for human Transforming Growth Factor (TGF) (AID 2282967); conditions: HepG2 Attagene CIS TGFb reporter, mRNA transcription; actives raise or lower the signal
In short: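 Endogenous TGFB1-linked transcription factor activity read as reporter mRNA via RT-PCR and capillary electrophoresis, 24 h after dosing transiently transfected HepG2 cells. Gain or loss of signal fitted relative to DMSO.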

[3] = ATG_VDRE_CIS: Attagene CIS-FACTORIAL HepG2 Assay for human Vitamin D Receptor Element (VDRE) (AID 2282968); conditions: HepG2 VDRE cis-reporter transcription, actives raise or lower the signal
In short: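 Reporter mRNA induction, quantified by capillary electrophoresis of fluorescently labelled RT-PCR products, was read 24 h after dosing HepG2 cells carrying transiently transfected cis-regulated reporter units; gain or loss relative to DMSO.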

[4] = target: Nuclear receptor subfamily 1 group I member 3 (Homo sapiens) (UniProt Q14994); assay: ATG_CAR_TRANS: Attagene TRANS-FACTORIAL HepG2 Assay for human Constitutive Androstane Receptor (CAR) (AID 2282969; active = hit-call score of the fitted dose curve at least 0.9, where 1 is the maximum;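 also: activators raise reporter mRNA above DMSO so AC50 marks induction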); conditions: HepG2 Attagene TRANS-FACTORIAL CAR reporter
Sequence of Nuclear receptor subfamily 1 group I member 3 (Homo sapiens) (Q14994 whole entry, looked up, the tested form may be a part): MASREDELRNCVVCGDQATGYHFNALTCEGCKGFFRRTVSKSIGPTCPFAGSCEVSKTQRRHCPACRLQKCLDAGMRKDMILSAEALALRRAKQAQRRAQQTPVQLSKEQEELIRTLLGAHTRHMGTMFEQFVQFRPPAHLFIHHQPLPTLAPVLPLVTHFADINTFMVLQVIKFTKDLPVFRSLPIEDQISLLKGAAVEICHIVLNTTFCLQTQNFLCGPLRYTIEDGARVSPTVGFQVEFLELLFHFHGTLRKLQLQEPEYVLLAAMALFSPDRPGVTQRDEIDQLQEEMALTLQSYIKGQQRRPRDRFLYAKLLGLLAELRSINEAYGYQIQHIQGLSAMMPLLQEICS
In short: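 Readout is reporter mRNA induction, quantified by fluorescent primer extension and capillary electrophoresis after RT-PCR. Cells were HepG2 transiently carrying chimeric NR-Gal4 constructs with GAL4-UAS reporters, treated for 24 h; activity scored upward from DMSO.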

[5] = target: X-box-binding protein 1 (Homo sapiens) (UniProt P17861); assay: ATG_Xbp1_CIS: Attagene CIS-FACTORIAL HepG2 Assay for human X-box Binding Protein 1 (XBP1) (AID 2282972); conditions: HepG2 XBP1 cis-element reporter, Attagene multiplex; actives raise or lower the signal
Sequence of X-box-binding protein 1 (Homo sapiens) (P17861 whole entry, looked up): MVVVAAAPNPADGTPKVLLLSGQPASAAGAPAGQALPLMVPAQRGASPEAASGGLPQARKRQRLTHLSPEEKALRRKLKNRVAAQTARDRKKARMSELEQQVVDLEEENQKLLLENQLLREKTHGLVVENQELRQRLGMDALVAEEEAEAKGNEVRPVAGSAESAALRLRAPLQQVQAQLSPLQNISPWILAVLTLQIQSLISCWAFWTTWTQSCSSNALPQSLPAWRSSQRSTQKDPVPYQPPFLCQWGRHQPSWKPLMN
In short: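 HepG2 cells transiently transfected with multiple cis-element reporter units report endogenous TF activity; 24 h exposure, then reporter mRNA measured by RT-PCR, 6-FAM labelling, HpaI digestion and capillary electrophoresis. Bidirectional fitting versus DMSO.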

[6] = ATG_M_19_TRANS: Attagene TRANS-FACTORIAL HepG2 Assay for M19 Transcription Factor (Internal Marker) (AID 2282974; active = hit-call score of the fitted dose curve at least 0.9, where 1 is the maximum); conditions: HepG2 Attagene TRANS-FACTORIAL M19 internal marker reporter
In short: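 HepG2 transiently transfected with GAL4-UAS multiplex reporter constructs, exposed 24 h; reporter RNA quantified by RT-PCR, 6-FAM labeling, HpaI digestion and capillary electrophoresis; internal background marker fitted upward versus DMSO.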

[7] = target: Estrogen receptor (Homo sapiens) (UniProt P03372); assay: ATG_ERa_TRANS: Attagene TRANS-FACTORIAL HepG2 Assay for human Estrogen Receptor alpha (ERa) (AID 2282970; active = hit-call score of the fitted dose curve at least 0.9, where 1 is the maximum); conditions: HepG2 Attagene TRANS ERa GAL4 reporter, mRNA
Sequence of Estrogen receptor (Homo sapiens) (P03372 whole entry, looked up, the tested form may be a part): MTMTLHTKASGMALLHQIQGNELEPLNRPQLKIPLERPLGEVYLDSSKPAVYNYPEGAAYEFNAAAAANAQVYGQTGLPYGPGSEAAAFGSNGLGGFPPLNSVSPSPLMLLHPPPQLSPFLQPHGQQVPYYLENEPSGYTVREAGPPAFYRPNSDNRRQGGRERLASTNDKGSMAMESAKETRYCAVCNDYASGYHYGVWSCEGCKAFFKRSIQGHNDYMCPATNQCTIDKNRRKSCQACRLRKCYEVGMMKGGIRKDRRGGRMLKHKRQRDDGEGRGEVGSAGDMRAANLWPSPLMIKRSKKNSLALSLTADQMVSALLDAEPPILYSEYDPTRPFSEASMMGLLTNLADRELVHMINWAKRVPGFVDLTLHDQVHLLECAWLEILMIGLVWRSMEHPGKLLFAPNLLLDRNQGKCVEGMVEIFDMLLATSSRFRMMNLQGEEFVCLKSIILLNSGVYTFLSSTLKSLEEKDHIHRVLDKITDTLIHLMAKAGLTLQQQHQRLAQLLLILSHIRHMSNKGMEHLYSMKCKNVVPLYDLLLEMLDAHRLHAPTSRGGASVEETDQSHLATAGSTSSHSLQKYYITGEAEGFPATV
In short: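 After 24 h of compound treatment, RNA from HepG2 cells bearing transfected GAL4-UAS reporter constructs is converted to cDNA, amplified and fluorescently labelled. Capillary electrophoresis resolves the ERa-linked reporter; DMSO serves as negative control.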

[8] = target: Steroid hormone receptor ERR1 (Homo sapiens) (UniProt P11474); assay: ATG_ERRa_TRANS: Attagene TRANS-FACTORIAL HepG2 Assay for human Estrogen-Related Receptor alpha (ERRa) (AID 2282971; active = hit-call score of the fitted dose curve at least 0.9, where 1 is the maximum); conditions: HepG2 Attagene TRANS reporter, ERRa transactivation
Sequence of Steroid hormone receptor ERR1 (Homo sapiens) (P11474 whole entry, looked up, the tested form may be a part): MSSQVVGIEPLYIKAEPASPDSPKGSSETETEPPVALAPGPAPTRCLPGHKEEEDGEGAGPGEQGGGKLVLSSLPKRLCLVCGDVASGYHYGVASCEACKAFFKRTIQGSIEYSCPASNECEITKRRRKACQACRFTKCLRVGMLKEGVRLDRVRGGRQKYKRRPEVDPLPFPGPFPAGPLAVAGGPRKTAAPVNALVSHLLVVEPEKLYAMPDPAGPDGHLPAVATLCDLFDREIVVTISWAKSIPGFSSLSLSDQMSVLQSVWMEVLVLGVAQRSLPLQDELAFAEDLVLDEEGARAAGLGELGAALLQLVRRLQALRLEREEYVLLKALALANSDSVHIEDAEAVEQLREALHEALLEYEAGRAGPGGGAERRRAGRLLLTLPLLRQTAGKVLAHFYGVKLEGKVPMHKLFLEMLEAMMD
In short: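 Transfected HepG2, 24 h dosing, ERRa-Gal4 chimera driving GAL4-UAS reporter. Readout: reporter mRNA via RT-PCR plus capillary electrophoresis (fluorescence). Positive direction vs DMSO control.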

[9] = target: Androgen receptor (Homo sapiens) (UniProt P10275); assay: ATG_AR_TRANS: Attagene TRANS-FACTORIAL HepG2 Assay for human Androgen Receptor (AR) (AID 2282973; active = hit-call score of the fitted dose curve at least 0.9, where 1 is the maximum); conditions: HepG2 Attagene TRANS-FACTORIAL AR reporter transcription
Sequence of Androgen receptor (Homo sapiens) (P10275 whole entry, looked up, the tested form may be a part): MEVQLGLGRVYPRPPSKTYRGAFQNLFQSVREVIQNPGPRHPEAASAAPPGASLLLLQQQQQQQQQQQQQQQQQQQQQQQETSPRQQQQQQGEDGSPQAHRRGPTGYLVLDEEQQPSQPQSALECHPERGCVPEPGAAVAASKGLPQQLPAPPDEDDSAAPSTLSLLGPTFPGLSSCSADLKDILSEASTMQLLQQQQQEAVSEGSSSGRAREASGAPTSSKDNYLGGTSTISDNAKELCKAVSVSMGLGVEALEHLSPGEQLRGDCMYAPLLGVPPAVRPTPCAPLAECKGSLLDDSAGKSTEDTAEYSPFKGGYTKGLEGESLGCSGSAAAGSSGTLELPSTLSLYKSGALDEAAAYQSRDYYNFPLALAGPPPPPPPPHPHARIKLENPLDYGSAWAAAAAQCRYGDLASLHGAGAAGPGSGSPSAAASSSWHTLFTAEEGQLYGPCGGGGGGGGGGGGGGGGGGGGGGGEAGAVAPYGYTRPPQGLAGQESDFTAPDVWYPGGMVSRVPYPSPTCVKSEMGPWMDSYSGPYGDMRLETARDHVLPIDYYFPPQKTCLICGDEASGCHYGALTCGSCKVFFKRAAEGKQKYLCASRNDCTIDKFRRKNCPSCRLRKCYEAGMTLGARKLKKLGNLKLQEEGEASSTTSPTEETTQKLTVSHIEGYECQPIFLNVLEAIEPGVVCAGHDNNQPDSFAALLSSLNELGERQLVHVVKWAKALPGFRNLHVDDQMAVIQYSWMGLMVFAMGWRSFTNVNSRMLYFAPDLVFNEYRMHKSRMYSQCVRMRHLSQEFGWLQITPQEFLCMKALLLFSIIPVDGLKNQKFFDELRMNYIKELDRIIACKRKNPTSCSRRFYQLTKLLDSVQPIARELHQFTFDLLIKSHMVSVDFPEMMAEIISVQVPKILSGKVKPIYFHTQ
In short: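 Readout is reporter transcript abundance, quantified by fluorescent RT-PCR products separated on capillary electrophoresis. Human HepG2 liver cells carried transiently transfected NR-Gal4 chimera plus GAL4-UAS reporter constructs and were dosed for 24 h; activity scored upward versus DMSO.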

[10] = ATG_GAL4_TRANS: Attagene TRANS-FACTORIAL HepG2 Assay for GAL4 (Internal Marker) (AID 2282976; active = hit-call score of the fitted dose curve at least 0.9, where 1 is the maximum); conditions: HepG2 Attagene TRANS GAL4 internal marker reporter
In short: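 RT-PCR/capillary electrophoresis readout of reporter mRNA. HepG2, transient MRTU transfection (GAL4-UAS reporters), 24 h compound exposure. Background-control endpoint, positive direction vs DMSO baseline.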

For `OCc1ccco1`, the outcome [1] was “inactive”, the outcome [2] was “inactive” and the outcome [3] was “inactive”. For the same compound, the outcome [4] was “inactive” and the outcome [5] was “inactive”.

In the case of `O=C(Nc1ccc2[nH]ccc2c1)c1cc2cc(F)ccc2n1Cc1cccc(F)c1`, the outcome [1] was “inactive”, the outcome [2] was “inactive” and the AC50 [3] was 11 µM (active). The outcome [4] was “inactive”, the AC50 [5] was 14.1 µM (active) and the outcome [6] was “inactive”.

With `Clc1ccc(C2(Cn3cncn3)CC(Br)CO2)c(Cl)c1` (stereo unspecified) the outcome [1] was “inactive”, the outcome [2] was “inactive” and the AC50 [3] was 6.89 µM (active). For the same compound, the AC50 [7] was 6.86 µM (active) and the outcome [5] was “inactive”.

With `O=c1[nH]c(=O)[nH]c(=O)[nH]1` the outcome [1] was “inactive”, the outcome [2] was “inactive” and the outcome [3] was “inactive”. The outcome [4] was “inactive”, the outcome [8] was “inactive” and the outcome [5] was “inactive”. For the same compound, the outcome [9] was “inactive” and the outcome [6] was “inactive”.

For `Cn1sc(Cl)cc1=O`, the outcome [1] was “inactive”, the outcome [2] was “inactive” and the outcome [3] was “inactive”. For the same compound, the outcome [7] was “inactive” and the outcome [5] was “inactive”.

With `NNC(=S)NN` the outcome [1] was “inactive”, the outcome [2] was “inactive” and the outcome [3] was “inactive”. For the same compound, the outcome [7] was “inactive”, the outcome [8] was “inactive” and the outcome [5] was “inactive”. For the same compound, the outcome [6] was “inactive”.

For `CC1CN1P(=O)(N1CC1C)N1CC1C` (stereo unspecified), the outcome [1] was “inactive”, the outcome [2] was “inactive” and the outcome [3] was “inactive”. For the same compound, the outcome [4] was “inactive” and the outcome [5] was “inactive”.

For `Nc1cccc(Cl)c1`, the outcome [1] was “inactive”, the AC50 [2] was 0.739 µM (active) and the outcome [3] was “inactive”. For the same compound, the outcome [4] was “inactive”, the outcome [8] was “inactive” and the outcome [5] was “inactive”. The outcome [6] was “inactive”.

With `COc1cc(-c2ccc(N)c(OC)c2)ccc1N` the outcome [1] was “inactive”, the outcome [2] was “inactive” and the AC50 [3] was 27.8 µM (active) and 31 µM (active). The outcome [4] was “inactive”, the outcome [8] was “inactive” and the AC50 [5] was 27.7 µM (active) and 33.6 µM (active). For the same compound, the outcome [6] was “inactive”.

In the case of `COC(=O)Cc1ccccc1`, the outcome [1] was “inactive”, the outcome [2] was “inactive” and the outcome [3] was “inactive”. For the same compound, the outcome [4] was “inactive”, the outcome [5] was “inactive” and the outcome [6] was “inactive”.

With `CCN(CC)C(=O)Cl` the outcome [1] was “inactive”, the AC50 [2] was 0.104 µM (active) and the outcome [3] was “inactive”. For the same compound, the outcome [4] was “inactive”, the outcome [8] was “inactive” and the outcome [5] was “inactive”. For the same compound, the outcome [10] was “inactive”.

In the case of `N#CCCO`, the outcome [1] was “inactive”, the outcome [2] was “inactive” and the outcome [3] was “inactive”. The outcome [7] was “inactive” and the outcome [5] was “inactive”.

In the case of `O=C(OC1CCCCC1)c1ccccc1C(=O)OC1CCCCC1`, the outcome [1] was “inactive”, the AC50 [2] was 62.1 µM (active) and the AC50 [3] was 2.82 µM (active). For the same compound, the AC50 [7] was 3.1 µM (active) and the outcome [5] was “inactive”.

With `CCCCCCCCC(=O)NCc1ccc(O)c(OC)c1` the outcome [1] was “inactive”, the outcome [2] was “inactive” and the outcome [3] was “inactive”. The outcome [7] was “inactive” and the outcome [5] was “inactive”.

In the case of `CCC(C)c1cccc(C(C)CC)c1O` (stereo unspecified), the outcome [1] was “inactive”, the outcome [2] was “inactive” and the outcome [3] was “inactive”. The AC50 [7] was 24.4 µM (active) and the outcome [5] was “inactive”.

For `O=C(NCO)NCO`, the outcome [1] was “inactive”, the outcome [2] was “inactive” and the outcome [3] was “inactive”. For the same compound, the outcome [7] was “inactive”.

In the case of `CN(C)N=O`, the outcome [1] was “inactive”, the outcome [2] was “inactive” and the outcome [3] was “inactive”. The outcome [4] was “inactive” and the outcome [6] was “inactive”.

With `CCOC(=O)Nc1cccc(OC(=O)Nc2ccccc2)c1` the outcome [1] was “inactive”, the outcome [2] was “inactive” and the outcome [3] was “inactive”. The outcome [4] was “inactive”, the outcome [5] was “inactive” and the outcome [6] was “inactive”.

For `Nc1ccc(N=Nc2ccc(-c3ccc(N=Nc4c(S(=O)(=O)O)cc5cc(S(=O)(=O)O)c(N=Nc6ccccc6)c(O)c5c4N)cc3)cc2)c(N)c1`, the outcome [1] was “inactive”, the outcome [2] was “inactive” and the outcome [3] was “inactive”. The outcome [4] was “inactive” and the outcome [5] was “inactive”.

For `CC(C)c1cccc(C(C)C)c1O`, the outcome [1] was “inactive”, the outcome [2] was “inactive” and the outcome [3] was “inactive”. For the same compound, the outcome [4] was “inactive”, the outcome [5] was “inactive” and the outcome [6] was “inactive”.

For `CCOP(=S)(OCC)SCCS(=O)(=O)CC`, the outcome [1] was “inactive”, the outcome [2] was “inactive” and the outcome [3] was “inactive”. For the same compound, the outcome [7] was “inactive”, the outcome [8] was “inactive” and the outcome [6] was “inactive”.

With `O=C(CCl)CCl` the outcome [1] was “inactive”, the outcome [2] was “inactive” and the AC50 [3] was 45.4 µM (active). The outcome [7] was “inactive” and the AC50 [5] was 48.1 µM (active).

For `Nc1ncc([N+](=O)[O-])s1`, the outcome [1] was “inactive”, the outcome [2] was “inactive” and the outcome [3] was “inactive”. The outcome [7] was “inactive”, the outcome [5] was “inactive” and the outcome [6] was “inactive”.

For `Cl/C=C\C[N+]12CN3CN(CN(C3)C1)C2`, the outcome [1] was “inactive”, the outcome [2] was “inactive” and the outcome [3] was “inactive”. For the same compound, the outcome [8] was “inactive”, the outcome [9] was “inactive” and the outcome [6] was “inactive”.

In the case of `CCc1ccccc1C`, the outcome [1] was “inactive”, the outcome [2] was “inactive” and the outcome [3] was “inactive”. The outcome [5] was “inactive”, the outcome [9] was “inactive” and the outcome [6] was “inactive”.

For `C=C(C)C(=O)[O][Sn]([CH2]CCC)([CH2]CCC)[CH2]CCC`, the outcome [1] was “inactive”, the outcome [2] was “inactive” and the AC50 [3] was 0.185 µM (active). The AC50 [5] was 0.608 µM (active).

In the case of `Fc1ccc(C2(Cn3cncn3)OC2c2ccccc2Cl)cc1` (stereo unspecified), the outcome [1] was “inactive”, the outcome [2] was “inactive” and the AC50 [3] was 12.3 µM (active). For the same compound, the outcome [7] was “inactive”, the outcome [5] was “inactive” and the outcome [6] was “inactive”.

For `C(=NC1CCCCC1)=NC1CCCCC1`, the outcome [1] was “inactive”, the outcome [2] was “inactive” and the AC50 [3] was 3.69 µM (active). The outcome [7] was “inactive”, the AC50 [5] was 1.97 µM (active) and the outcome [6] was “inactive”.

For `CCSC(C)CC1CC(=O)C(C(CC)=NOC/C=C/Cl)=C(O)C1` (stereo unspecified), the outcome [1] was “inactive”, the outcome [2] was “inactive” and the AC50 [3] was 11.3 µM (active). The outcome [8] was “inactive”, the outcome [5] was “inactive” and the outcome [9] was “inactive”. The outcome [6] was “inactive”.

In the case of `ClC1(Cl)C2(Cl)C3(Cl)C4(Cl)C(Cl)(Cl)C5(Cl)C3(Cl)C1(Cl)C5(Cl)C24Cl` (stereo unspecified), the outcome [1] was “inactive”, the outcome [2] was “inactive” and the outcome [3] was “inactive”. For the same compound, the outcome [5] was “inactive”.

With `COc1cc2c(cc1OC)[C@@]13CCN4CC5=CCO[C@H]6CC(=O)N2[C@H]1[C@H]6[C@H]5C[C@H]43` the outcome [1] was “inactive”, the outcome [2] was “inactive” and the outcome [3] was “inactive”. For the same compound, the outcome [7] was “inactive”, the outcome [5] was “inactive” and the outcome [6] was “inactive”.

With `CNC` the outcome [1] was “inactive”, the outcome [2] was “inactive” and the outcome [3] was “inactive”. The outcome [5] was “inactive” and the outcome [6] was “inactive”.
